Screen size: about 310,000 compounds; about 14,000 (4.5%) showed an effect of 50% or more. Effects have a minus sign here. The full list was thinned out, with strong results kept by preference.
What follows are compounds tested against human ether-à-go-go-related gene (hERG) potassium channel (human, UniProt Q12809) (assay: primary screen, population patch clamp on CHO cells stably expressing hERG; higher = less effect of the substance).
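Further: peak tail current of the secondary pulse compared with the same well before compound.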

human ether-à-go-go-related gene (hERG) potassium channel, sequence (Q12809 whole entry, looked up): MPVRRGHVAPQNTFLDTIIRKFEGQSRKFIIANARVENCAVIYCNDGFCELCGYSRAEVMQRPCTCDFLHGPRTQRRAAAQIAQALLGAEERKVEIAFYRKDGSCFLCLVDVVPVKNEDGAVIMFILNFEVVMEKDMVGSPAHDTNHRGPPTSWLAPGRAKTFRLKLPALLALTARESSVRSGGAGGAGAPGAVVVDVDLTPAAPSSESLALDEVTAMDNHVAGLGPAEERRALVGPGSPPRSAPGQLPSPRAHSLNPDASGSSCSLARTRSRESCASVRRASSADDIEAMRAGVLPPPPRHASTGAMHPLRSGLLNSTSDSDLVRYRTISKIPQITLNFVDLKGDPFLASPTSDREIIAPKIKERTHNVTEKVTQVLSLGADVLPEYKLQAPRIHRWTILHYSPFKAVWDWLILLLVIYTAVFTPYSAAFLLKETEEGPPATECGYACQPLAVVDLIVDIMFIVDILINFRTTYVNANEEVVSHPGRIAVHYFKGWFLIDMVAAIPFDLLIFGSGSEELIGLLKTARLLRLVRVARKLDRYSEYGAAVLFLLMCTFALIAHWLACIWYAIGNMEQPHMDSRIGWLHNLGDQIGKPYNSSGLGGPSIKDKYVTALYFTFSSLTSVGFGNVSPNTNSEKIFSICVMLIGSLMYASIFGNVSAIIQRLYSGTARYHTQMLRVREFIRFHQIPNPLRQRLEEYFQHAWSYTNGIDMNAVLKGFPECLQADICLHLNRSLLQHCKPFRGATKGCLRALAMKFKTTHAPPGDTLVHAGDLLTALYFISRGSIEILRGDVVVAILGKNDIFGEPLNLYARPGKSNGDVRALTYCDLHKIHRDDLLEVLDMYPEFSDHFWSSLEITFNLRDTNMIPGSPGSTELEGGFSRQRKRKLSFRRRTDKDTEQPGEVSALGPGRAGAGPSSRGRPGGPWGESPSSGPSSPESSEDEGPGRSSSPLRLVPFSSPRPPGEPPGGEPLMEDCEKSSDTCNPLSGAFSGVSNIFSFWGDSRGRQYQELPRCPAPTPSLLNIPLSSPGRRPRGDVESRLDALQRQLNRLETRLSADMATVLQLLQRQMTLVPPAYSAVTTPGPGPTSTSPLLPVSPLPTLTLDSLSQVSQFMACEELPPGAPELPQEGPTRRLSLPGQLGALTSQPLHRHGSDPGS

| Compound | hERG current change (%, negative = inhibition) at 10uM [%] |
| --- | --- |
| CC(=O)NC1C(Oc2ccccc2C)OC2COC(c3ccco3)OC2C1O (stereo not drawn) | 3.59 |
| CC(=O)Nc1ccc(NC(=O)COC(=O)c2ccccc2SCC(=O)N2CCCC2)cc1 | 5.48 |
| CCC1=Nc2cc(C(=O)NCCN3CCOCC3)ccc2Sc2ccccc21 | -15.3 |
| Cc1ccc(CN2CCN(Cc3ccc(C)s3)CC2CCO)cc1 (stereo not drawn) | -73.3 |
| Cc1ccc(CN2CC3CC(C2)c2cccc(=O)n2C3)cc1 (stereo not drawn) | -5.29 |
| Cn1c(=O)oc2cc(S(=O)(=O)Nc3cccc([N+](=O)[O-])c3)ccc21 | 4.69 |
| Cc1cccc(OCC(O)Cn2c(N3CCCCC3)nc3c2c(=O)n(C)c(=O)n3C)c1 (stereo not drawn) | -13.7 |
| Cc1ccc(-c2nn(-c3ccccc3Cl)cc2C(=O)NCC2CCCO2)cc1 (stereo not drawn) | -0.0276 |
| COc1ccc(-c2noc(-c3ccccc3C(=O)NCc3ccco3)n2)cc1 | 3.2 |
| CCN(CC)S(=O)(=O)c1ccc(C(=O)OCCN2C(=O)CCC2=O)cc1 | -7.82 |
| COc1cccc(CC(=O)Nc2nc3ccccc3[nH]2)c1 | 10.7 |
| Cc1ccc(NC(=O)CSCC(=O)N2c3ccccc3CCc3ccccc32)cc1 | 7.66 |
| CC(C)n1c(SCC(=O)N2CCCC2)nc2c1c(=O)n(C)c(=O)n2C | -5.03 |
| Cc1cc2ccccc2n1CCNC(=O)C(C)(C)C | 11.7 |
| CC(=O)N[C@H]1C(O)O[C@H](CO)[C@@H](O)[C@@H]1O (stereo partly drawn) | 9.71 |
| CC(=O)c1ccc(N2CCN(CC(=O)NCc3ccccc3)CC2)cc1 | -44.3 |
| CCN(CC(=O)Nc1ccc(NC(C)=O)cc1)C(=O)/C=C/c1ccc2c(c1)OCO2 | 0.823 |
| Cc1noc(C)c1COc1ccc(C(=O)OCC(=O)NCCN2C(=O)CSC2=O)cc1 | -8.06 |
| O=C(NCCO)/C(=C\c1cccc([N+](=O)[O-])c1)NC(=O)c1ccco1 | 6.73 |
| O=C(c1ccco1)N1CCN(Cc2nc(Cc3ccccc3)no2)CC1 | -8.87 |
| COC/C=C/C1=CC2=CC(=O)C(C)(OC(=O)c3cnc4ccccc4n3)C(=O)C2=CN1CCOC (stereo not drawn) | 13.3 |

| Compound | hERG current change (%, negative = inhibition) at 10uM [%] |
| --- | --- |
| OCC1(CCc2ccccc2)CCN(Cc2ccccc2Cl)CC1 | -86 |
| O=C(c1ccc(Cl)s1)N1CCCC1 | -0.0803 |
| CCn1cc(C(=O)O)c(=O)c2cnc(N3CCN(C(=S)Nc4ccccc4Cl)CC3)nc21 | -4.66 |
| CN(C)CCN(CC1CCCN(Cc2ccccc2F)C1)C(=O)c1ccc(F)cc1 (stereo not drawn) | 3.46 |
| CN1CCN(S(=O)(=O)c2ccc(N(C)CC(=O)Nc3ccc(F)cc3)nc2)CC1 | -4.31 |
| COc1ccc(C)cc1S(=O)(=O)N1CCN(C/C=C/c2ccccc2)CC1 | -23.8 |
| Cc1ccccc1C(=O)N1CCN(c2ccc(NC(=O)c3cccnc3)cc2)CC1 | -23 |
| COC(=O)c1ccc(CNC(=O)COC(=O)c2cc(Cl)nc(Cl)c2)cc1 | 8.69 |
| COc1ccc(S(=O)(=O)N2CCOCC2)cc1NC(=O)CSc1ncnc2ccccc12 | -50.4 |
| CN(C)CCN(C(=O)/C=C/c1cccs1)c1nc2c(F)cc(F)cc2s1.Cl | -47.8 |
| CC(c1ccc(F)cc1)n1c(-c2ccc3ccccc3n2)n[nH]c1=S (stereo not drawn) | 18.1 |
| CC(=O)O[C@@H]1/C=C/[C@](C)(O)C[C@@H](C)C/C=C/[C@H]2[C@@H]3O[C@]3(C)[C@@H](C)[C@H]3[C@H](Cc4ccccc4)NC(=O)[C@@]312 | 16 |
| Cc1ccc(S(=O)(=O)N2CCN(C(=O)c3ccco3)CC2)cc1 | 1.15 |
| COc1ccccc1CCN1CCCC(CN(C)CC(C)(C)CO)C1 (stereo not drawn) | -0.609 |
| O.O=C1NC2(O)C(=O)c3ccccc3C2(O)N1 (stereo not drawn) | 11 |
| Cc1cccc(NC(=O)CN2C(=O)N/C(=C\c3ccc(-c4cccc(C(=O)O)c4)o3)C2=O)c1 | 19.3 |
| O=C(Nc1ccc2c(c1)CCC2)Nc1ccc2c(c1)OCO2 | 6.88 |
| Cl.O=C(NCCCN1CCOCC1)c1c(O)c2ccccc2[nH]c1=O | -47.9 |
| CCOC(=O)N1CCN(c2ncnc3c2[nH]c2ccc(F)cc23)CC1 | -2.67 |
| CCc1ccc(-c2nc(CN3CCC(C(=O)N4CCN(c5ccccn5)CC4)CC3)c(C)o2)cc1 | -68.5 |
| CCOC(=O)N1CCC(NC(=O)CCc2nc(C3=CCN(C)CC3)no2)CC1 | -3.37 |

| Compound | hERG current change (%, negative = inhibition) at 10uM [%] |
| --- | --- |
| CCC1(c2ccccc2)NC(=O)N(CC(=O)Nc2cc(S(=O)(=O)N3CCOCC3)ccc2OC(C)C)C1=O (stereo not drawn) | -55.7 |
| CN(C)c1nc(N)c([N+](=O)[O-])c(NCC2CCCO2)n1 (stereo not drawn) | 7.07 |
| CN1CCN(CCOc2ccc(-c3ccccc3)cc2)CC1.Cl | -56.3 |
| Cn1nc(C(=O)NCc2cccc(Cl)c2)c2c1-c1ccccc1S(=O)(=O)C2 | 9.4 |
| Cc1cccn2c(NCc3ccc4c(c3)OCO4)c(-c3ccc(O)cc3)nc12 | -22.6 |
| CC(=O)Cn1nnc(-c2ccc(C(F)(F)F)cc2)n1 | 6.1 |
| COc1ccc(C2C(C(=O)c3ccc(C)o3)=C(O)C(=O)N2Cc2ccco2)cc1OC (stereo not drawn) | 21 |
| Cc1cccc(C)c1NC(=O)CCCSc1nnc(-c2ccc(Cl)cc2)n1-c1ccccc1 | -3.49 |
| O=C(CCN1C(=O)c2ccccc2C1=O)C1=NN[C@@H]2C(=O)N(c3ccc(F)cc3)C(=O)[C@H]12 | -5.4 |
| O=C(Nc1ccc(S(=O)(=O)N2CCCC2)cc1)c1ccc(Br)o1 | 14.8 |
| O=C(COc1ccccc1)N1CCN(C(=O)Cc2ccccc2)CC1 | -1.51 |
| O=C(c1ccc(Cl)c(S(=O)(=O)N2CCCCCC2)c1)N1CCCC1 | -38.9 |
| CC1(c2ccccc2)NC(=O)N(CC(=O)Nc2ccc(N3CCOCC3)cc2N2CCOCC2)C1=O (stereo not drawn) | 6.74 |
| c1ccc(COc2cncc(-c3cccnc3)c2)cc1 | -17.8 |
| C/C=C(\C)C(=O)NCCN1C2=NC[C@@H](Cc3ccccc3)N2C[C@H]1Cc1ccc(O)cc1 | 12.8 |
| COc1ccc(C(=O)Nc2ccnn2C2CCN(Cc3ccncc3)CC2)cc1 | -8.86 |
| COc1ccc(OCCn2cncn2)cc1 | 12.6 |
| COc1ccc2oc(C(=O)OCC(=O)N3C(C)CCCC3C)c(C)c2c1 (stereo not drawn) | -14.8 |
| O=C(O)C(=O)O.O=C(c1ccc(F)cc1)N1CCN(C2CC3CCC2C3)CC1 (stereo not drawn) | -2.85 |
| CC(C)C(=O)Nc1cccc(C(=O)Nc2ccc(S(=O)(=O)Nc3nccs3)cc2)c1 | 8.32 |
| CCOCCCNC(=O)c1c(C)c(C(=O)OCC)n(C)c1C | 15.3 |

| Compound | hERG current change (%, negative = inhibition) at 10uM [%] |
| --- | --- |
| CCCSc1nnc2n(-c3ccccc3OC)c(=O)c3c4c(sc3n12)CCC4 | -56.8 |
| NC(=O)C1CCN(C(=O)c2ccc3c(=O)n(Cc4ccco4)c(SCC(=O)c4ccccc4)nc3c2)CC1 | 6.75 |
| Cc1ccc2nc(SCC(=O)NCc3ccco3)nc(=O)n2c1 | 8.08 |
| COc1ccc(CNC(=O)CN(Cc2ccc(OC)cc2)C(=O)CCC(=O)Nc2ccccn2)cc1 | -64.4 |
| O=C(CSc1nnc(-c2cccc(S(=O)(=O)N3CCOCC3)c2)n1C1CCCCCC1)NCc1ccccc1 | -17.5 |
| CCN(CC)CCCCN1c2ccccc2Sc2ccccc21.Cl | -61.7 |
| CC1CC(OCC(O)CN2CCOCC2)CC(C)(C)C1.Cl (stereo not drawn) | 1.1 |
| COc1ccc(Cl)cc1S(=O)(=O)Oc1ccc(NC(C)=O)cc1 | -51.7 |
| O=C(C1=C[C@H](c2ccccc2)C[C@H](OCCCCO)O1)N1CCN(Cc2ccc3c(c2)OCO3)CC1 | -41.8 |
| O=C(O)C(=O)O.O=S(=O)(c1cccc(C(F)(F)F)c1)N(CCCN1CCOCC1)Cc1cccs1 | -51 |
| COc1cc(CNCCc2ccc(F)cc2)ccc1OCc1ccc(Cl)nc1.Cl | -68.2 |
| CCN(CC)c1ccc(/C=C2\NC(=O)NC2=O)cc1 | 19.5 |
| Cc1ccc(C)c(N2CCN(C(=O)CCS(=O)(=O)c3ccc4c(c3)oc(=O)n4C)CC2)c1 | -48.6 |
| N/C(=N\OC(=O)/C=C/c1ccccc1)c1ccncc1 | -52.3 |
| Oc1ccccc1CNc1nccs1 | 21.3 |
| c1ccc2oc(-c3[nH]ncc3CN3CCC(N4CCSCC4)CC3)cc2c1 | -61.9 |
| Cc1oc(S(=O)(=O)N2CCCCC2)cc1NC(=O)Nc1ccc(F)cc1 | 3.43 |
| CCC1CCCCN1CCCNC(=O)Cn1ncc2c([nH]c3ccc(C)cc32)c1=O (stereo not drawn) | -6.66 |
| C/C(=C1/SC(=S)N(CCC(=O)O)C1=O)c1ccc(O)cc1 | 9.74 |
| CCn1c(CNc2ccc(F)cc2)nnc1SCC(=O)OC1CCCCC1 | -51.7 |
| Cc1cc(CN(C)C)c(OC(=O)N(C)C)cc1C.Cl | 16.1 |

From article PMC4336329 (PLoS ONE, 2015)
